Measured values: PubChem BioAssay (NCI)
Compounds without any hit were thinned out: in the full panel of roughly 83,000, 20% have a hit.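 Values shown are percent growth following 48 h exposure of cells in 96-well plates to a single concentration of compound; below 10 was considered active.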 Unmarked numbers belong to inactive results. The source made the active and inactive calls.

Tested on: MDA-MB-468 breast
Experiment: NCI-60 one-dose screen, 48 h (100 = growth as untreated, 0 = no growth, -100 = all killed)
Conditions: 10 µM unless noted

| Compound | growth |
| --- | --- |
| Cn1cc(C(=O)c2nc(-c3c[nH]c4ccc(F)cc34)no2)c2cc(F)ccc21 | 107% |
| Cn1c(=O)c2c(nc3n(-c4ccc(Cl)cc4Cl)c(Sc4nc(-c5ccccc5)c(C#N)c(=O)[nH]4)cn23)n(C)c1=O | 60.5% |
| CC1(C)C2CCC1(C)C1(C2)OCCS1 (stereo unspecified) | 89.8% |
| OCCOc1c(Cl)cc(Cl)cc1Cl | 127% |
| Cc1c[nH]c(=O)n(Cc2nnc(CCC(=O)c3nc4ccccc4[nH]3)o2)c1=O | -1.54% (active) |
| CCOC(=O)C(NC(=O)C(Cl)Cl)C(O)c1ccccc1 (stereo unspecified) | 102% |
| COc1cc2cc(c1Cl)N(C)C(=O)C[C@H](OC(=O)[C@H](C)N(C)C(=O)CCS)C[C@]1(C)O[C@H]1[C@H](C)[C@@H]1C[C@@](O)(NC(=O)O1)[C@H](OC)/C=C/C=C(\C)C2 | 42% |
| COC1CC2CCC(C)C(O)(O2)C(=O)C(=O)N2CCCCC2C(=O)OC(C(C)CC2CCC(O)C(OC)C2)CC(=O)C(C)C=C(C)C(O)C(OC)C(=O)C(C)CC(C)/C=C/C=C/C=C1C (stereo unspecified) | 23.3% |
| COc1cc(C2CC(c3ccc(Nc4ccnc5cc(Cl)ccc45)cc3)=NN2c2ccccc2)cc(OC)c1OC (stereo unspecified) | 44.6% |
| C=C(C=O)[C@@H]1CC[C@]2(CO)CC[C@]3(C)[C@H](CC[C@@H]4[C@@]5(C)CCCNC(C)(C)[C@@H]5CC[C@]43C)[C@@H]12 | 48.6% |
| C=C1C(=O)O[C@H]2[C@H]1CC/C(COC(=O)NCCOCCOCC(=O)Nc1ccc(OC)c(C(N)=O)c1O)=C\CC[C@@]1(C)O[C@@H]21 | 17% |
